# Reference: PubChem BioAssay
# A number with no mark means an inactive call. For part of these data: Entries with a potency or affinity are not part of this list. The source made the active and inactive calls. Unless noted, the rule behind the calls is not given here.
# Columns and labels:
# [1] = antimalarial activity against Dd2 strain (AID 2302;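 active = growth inhibition above 50% at the single 2 µM test dose, taken to imply half-maximal potency below 2 µM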;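 note: 0% = DMSO untreated growth and 100% = chloroquine plus artemisinin killed control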); conditions: P. falciparum Dd2 in RBCs, LDH growth readout, 72 h; at 2 µM; stronger effect = higher value
# [2] = human hepatoma cell viability loss – ATP luminescence, cytotoxicity control for P. falciparum antimalarial project, primary screen (AID 2303;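 active = inhibition above 50%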;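 note: 0% = DMSO wells and 100% = digitonin-killed cells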); conditions: HepG2 viability, 24-48 h, at 10 µM, stronger effect = higher value
# [3] = biological target: L-lactate dehydrogenase (Plasmodium falciparum (isolate CDC / Honduras)) (UniProt Q27743); assay: PfLDH activity inhibition – cell lysate, 3D7 strain, counter-screen for P. falciparum growth inhibition project (AID 2304);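 note: 0% = vehicle and 100% = reference inhibitor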; conditions: P. falciparum 3D7 crude extract, LDH APAD/NBT absorbance; at 2 µM; stronger effect = higher value
# [4] = inhibition of 3D7 malaria parasite growth – strain 3D7 (AID 2306);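 note: 0% = DMSO wells and 100% = chloroquine plus artemisinin control wells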; conditions: P. falciparum 3D7 erythrocytic growth, LDH absorbance, 72 h; at 2 µM; stronger effect = higher value
# [5] = biological target: Calcium-dependent protein kinase 1 (Plasmodium falciparum (isolate 3D7)) (UniProt P62344); assay: PfCDPK1 kinase inhibitors, biochemical, TCAMS library (AID 1159585; cut-off not given, nearly all actives have IC50 up to about 0.98 µM;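 note: inhibitors leave more ATP so luminescence rises with inhibition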); conditions: recombinant PfCDPK1, Kinase-Glo ATP depletion luminescence
# [6] = biological target: Plasmodium falciparum protein kinase 6 (PK6, PF3D7_1337100) (UniProt Q8IDW1); assay: PfPK6 kinase inhibitors, biochemical, TCAMS library (AID 1159586); conditions: recombinant PfPK6, Kinase-Glo ATP depletion luminescence
# [7] = biological target: Protein kinase 7 (PK7), Plasmodium falciparum 3D7 (PF3D7_0213400) (UniProt Q7YTF7); assay: inhibition of Plasmodium PK7 catalytic activity – biochemical, TCAMS antimalarial set, Kinase-Glo luminescence (AID 1159587); conditions: recombinant PfPK7, Kinase-Glo ATP depletion luminescence
# [8] = biological target: Calcium-dependent protein kinase 4 (Plasmodium falciparum (isolate 3D7)) (UniProt Q8IBS5); assay: PfCDPK4 kinase inhibitors, biochemical, TCAMS library (AID 1159588; cut-off not given, nearly all actives have IC50 up to about 0.91 µM); conditions: recombinant PfCDPK4, Kinase-Glo ATP depletion luminescence
# Calcium-dependent protein kinase 4 (Plasmodium falciparum (isolate 3D7)), sequence (Q8IBS5 whole entry, looked up): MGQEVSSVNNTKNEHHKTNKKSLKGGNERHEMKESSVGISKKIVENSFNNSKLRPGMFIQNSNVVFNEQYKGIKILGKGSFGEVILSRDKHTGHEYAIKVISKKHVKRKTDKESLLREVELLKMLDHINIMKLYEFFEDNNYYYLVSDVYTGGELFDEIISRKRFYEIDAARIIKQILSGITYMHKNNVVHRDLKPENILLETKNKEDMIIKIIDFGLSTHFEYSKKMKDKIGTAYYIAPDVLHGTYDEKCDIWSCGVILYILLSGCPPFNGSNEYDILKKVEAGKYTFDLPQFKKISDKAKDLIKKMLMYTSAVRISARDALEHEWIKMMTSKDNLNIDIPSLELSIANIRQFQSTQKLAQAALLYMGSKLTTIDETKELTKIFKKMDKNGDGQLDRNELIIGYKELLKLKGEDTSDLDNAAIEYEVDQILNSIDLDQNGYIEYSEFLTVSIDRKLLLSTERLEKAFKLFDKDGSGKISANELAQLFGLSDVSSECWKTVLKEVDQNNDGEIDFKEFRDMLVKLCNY
# L-lactate dehydrogenase (Plasmodium falciparum (isolate CDC / Honduras)), sequence (Q27743 whole entry, looked up): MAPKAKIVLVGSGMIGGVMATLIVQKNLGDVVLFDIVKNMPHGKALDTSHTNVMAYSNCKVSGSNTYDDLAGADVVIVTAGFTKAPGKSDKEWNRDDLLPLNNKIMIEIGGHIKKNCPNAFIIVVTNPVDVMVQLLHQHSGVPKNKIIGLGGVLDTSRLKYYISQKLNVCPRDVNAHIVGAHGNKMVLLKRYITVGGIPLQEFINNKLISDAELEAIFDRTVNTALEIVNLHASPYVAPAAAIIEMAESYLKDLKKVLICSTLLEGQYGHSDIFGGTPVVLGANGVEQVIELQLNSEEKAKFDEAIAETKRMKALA
# Protein kinase 7 (PK7), Plasmodium falciparum 3D7 (PF3D7_0213400), sequence (Q7YTF7 1-343): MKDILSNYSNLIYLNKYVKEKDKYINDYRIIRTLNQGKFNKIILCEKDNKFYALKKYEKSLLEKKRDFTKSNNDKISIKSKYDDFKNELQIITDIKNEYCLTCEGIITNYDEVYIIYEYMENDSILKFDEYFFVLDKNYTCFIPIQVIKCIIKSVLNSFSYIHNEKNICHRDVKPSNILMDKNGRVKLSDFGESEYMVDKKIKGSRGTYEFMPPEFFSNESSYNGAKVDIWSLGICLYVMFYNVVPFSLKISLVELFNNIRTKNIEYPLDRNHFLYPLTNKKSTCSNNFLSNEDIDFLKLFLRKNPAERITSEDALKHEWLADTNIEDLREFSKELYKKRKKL
# Plasmodium falciparum protein kinase 6 (PK6, PF3D7_1337100), sequence (Q8IDW1 1-305): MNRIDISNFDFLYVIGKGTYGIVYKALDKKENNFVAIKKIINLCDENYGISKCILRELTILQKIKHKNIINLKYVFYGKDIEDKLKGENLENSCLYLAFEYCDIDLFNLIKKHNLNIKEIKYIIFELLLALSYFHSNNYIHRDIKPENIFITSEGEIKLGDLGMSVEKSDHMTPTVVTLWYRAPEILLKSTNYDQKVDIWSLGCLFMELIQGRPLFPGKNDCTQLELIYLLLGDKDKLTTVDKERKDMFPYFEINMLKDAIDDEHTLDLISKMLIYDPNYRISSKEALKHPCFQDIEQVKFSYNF
# Calcium-dependent protein kinase 1 (Plasmodium falciparum (isolate 3D7)), sequence (P62344 whole entry, looked up): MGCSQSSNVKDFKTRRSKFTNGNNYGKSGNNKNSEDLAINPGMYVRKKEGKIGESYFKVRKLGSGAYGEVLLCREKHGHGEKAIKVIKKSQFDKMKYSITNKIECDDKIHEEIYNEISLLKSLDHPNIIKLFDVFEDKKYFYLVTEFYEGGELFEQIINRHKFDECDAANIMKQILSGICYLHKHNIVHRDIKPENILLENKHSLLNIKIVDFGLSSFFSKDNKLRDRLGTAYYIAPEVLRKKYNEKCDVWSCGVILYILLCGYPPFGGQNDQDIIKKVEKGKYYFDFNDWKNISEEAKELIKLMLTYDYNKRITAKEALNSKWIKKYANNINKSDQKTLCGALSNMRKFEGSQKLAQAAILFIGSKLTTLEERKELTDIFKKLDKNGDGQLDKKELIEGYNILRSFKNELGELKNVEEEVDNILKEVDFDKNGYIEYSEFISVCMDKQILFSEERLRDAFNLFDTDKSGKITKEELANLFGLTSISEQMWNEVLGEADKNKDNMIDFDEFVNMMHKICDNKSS
Compound,growth inhibition [1],inhibition [2],inhibition [3],growth inhibition [4],outcome [5],outcome [6],outcome [7],outcome [8]
CC(C)CNCc1cccc(-c2cccc(CN(CCN(C)C)C(=O)NCCc3ccccc3)c2)c1,83% (active),84% (active),-4%,99% (active),inactive,inactive,inactive,inactive
COc1ccc(CN2CCCC(N3CC4(OC3=O)c3ccccc3-c3ccccc34)C2)c(O)c1 (configuration not stated),34%,14%,7%,92% (active),inactive,inactive,inactive,inactive
COc1cc2c(cc1C(F)(F)F)N(C(=O)Nc1cc(-c3ccncc3)cc(-c3cccnc3)c1)CC2,50% (active),64% (active),7%,95% (active),inactive,inactive,inactive,inactive
COc1ccc(-n2ncc(C(=O)N3CCC4(C3)C(=O)N(c3ccccc3)c3ccccc34)c2C)cc1 (configuration not stated),91% (active),45%,0%,88% (active),inactive,inactive,inactive,inactive
CCc1cccc(OCC2CCCN(c3ccc(C(=O)NC4CC4)cn3)C2)c1 (configuration not stated),73% (active),-1%,5%,94% (active),inactive,inactive,inactive,inactive
COC(=O)Cn1c2ccccc2c2c(N)c(C(=O)OC)c(C)nc21,1%,0%,4%,93% (active),inactive,inactive,inactive,inactive
COc1ccc(CNC2CCN(C)CC2)cc1-c1ccc(S(=O)(=O)NC2CCC2)c(C)c1,96% (active),24%,0%,101% (active),inactive,inactive,inactive,inactive
Cc1nc(-c2cccc(C(F)(F)F)c2)n2nc(Nc3ccc(OCCN4CCCC4)cc3)ncc12,29%,30%,-3%,99% (active),inactive,inactive,inactive,inactive
COc1ccc2nccc([C@@H](O)CN3CCC(NC(=O)C(c4ccccc4C)N4CCC(Cc5ccccc5)CC4)CC3)c2c1 (some centres not stated),97% (active),10%,3%,102% (active),inactive,inactive,inactive,inactive
CN1CCN(CCCN(Cc2csc(-c3ccc(CNCc4ccccc4)cc3)n2)C(=O)Nc2cccc(Cl)c2)CC1,67% (active),32%,-5%,102% (active),inactive,inactive,inactive,inactive
Cc1cc(C2CCN(CCCCNC(=O)c3ccc(-c4ccc(C#N)cc4)cc3)CC2)c(C)cc1OCCO,68% (active),20%,2%,96% (active),inactive,inactive,inactive,inactive
COc1ccccc1COc1c(C)nc(N)nc1N,1%,32%,-1%,98% (active),inactive,inactive,inactive,inactive
COc1cccc(C(=O)NCc2cccs2)c1OCc1ccccc1,-1%,-12%,5%,96% (active),inactive,inactive,inactive,inactive
CN(C(=O)/C=C/c1c(Cl)cccc1Cl)C1CCN(CCCCCNC(=O)/C=C/c2ccc(Cl)c(Cl)c2)CC1,62% (active),78% (active),4%,92% (active),inactive,inactive,inactive,inactive
c1ccc(Oc2ccc(Nc3nncc4ccccc34)cc2)cc1,82% (active),20%,1%,86% (active),inactive,inactive,inactive,inactive
CCOC(=O)C1=C(C)N=c2sc(=Cc3cc(Cl)ccc3O)c(=O)n2C1c1ccc(OC)cc1 (configuration not stated),65% (active),-6%,-3%,99% (active),inactive,inactive,inactive,inactive
COc1ccccc1NC(=O)Nc1cccc(-c2cccc(-c3nc4c(C)cccc4[nH]3)c2)c1,90% (active),11%,-1%,101% (active),inactive,inactive,inactive,inactive
Nc1nc(N)c2c(ccc3c2ccn3CCCF)n1,0%,61% (active),0%,94% (active),inactive,inactive,inactive,inactive
Cc1nc2ccc3ccc(CNc4ccc(C(=O)N[C@@H](CCC(=O)O)C(=O)N[C@@H](Cc5cccs5)C(=O)O)c(F)c4)cc3c2c(=O)[nH]1,96% (active),43%,4%,97% (active),inactive,inactive,inactive,inactive
CS(=O)(=O)NCCCNCc1cccc(-c2ccc(-c3nc4ccc(C(F)(F)F)cc4[nH]3)cc2)c1,85% (active),17%,-4%,100% (active),inactive,inactive,inactive,inactive

Compound,growth inhibition [1],inhibition [2],inhibition [3],growth inhibition [4],outcome [5],outcome [6],outcome [7],outcome [8]
COc1ccc(CNC2CCN(C)CC2)cc1-c1ccc(S(=O)(=O)NC2CCC2)cc1,76% (active),58% (active),1%,98% (active),inactive,inactive,inactive,inactive
COc1ccc(C2C(C(=O)Nc3cc(Cl)c(OC)cc3OC)c3ccccc3C(=O)N2C)cc1 (configuration not stated),98% (active),14%,4%,101% (active),inactive,inactive,inactive,inactive
CCc1cn(C)c2c(N3CCCC3=O)cc(C(=O)N[C@@H](Cc3ccccc3)[C@H](O)CNCc3cccc(OC)c3)cc12,97% (active),7%,0%,96% (active),inactive,inactive,inactive,inactive
Clc1ccc(-c2nc3ccc(-c4ccc5nc(-c6ccc(Cl)cc6)[nH]c5c4)cc3[nH]2)cc1,99% (active),59% (active),-5%,101% (active),inactive,inactive,inactive,inactive
CCC1CN2CCc3c([nH]c4ccccc34)C2CC1CC1=NCCc2c1[nH]c1ccc(OC)cc21 (configuration not stated),68% (active),99% (active),1%,101% (active),inactive,inactive,inactive,inactive
Cc1ccc(NC(=O)Nc2ccc(Br)cc2)cc1OCCN(C)C,15%,13%,-1%,84% (active),inactive,inactive,inactive,inactive
COc1ccc(CCN(C)CCOc2ccc(NC(=O)c3ccc([N+](=O)[O-])c4c(=O)c5ccccc5[nH]c34)cc2)cc1OC,25%,38%,-2%,91% (active),inactive,inactive,inactive,inactive
Oc1ccc(CCCc2cc(Oc3c(I)cc(CCc4ncc[nH]4)cc3I)ccc2O)cc1,7%,26%,-9%,95% (active),inactive,inactive,inactive,inactive
COc1ccc(-c2ccc(NC(=O)c3ccc(C#N)cc3)c(F)c2)cc1CN(C)CCN(C)C,0%,24%,-4%,88% (active),inactive,inactive,inactive,inactive
Cc1cccc2[nH]c(-c3ccc(-c4cccc(CN5CCCCC5)c4)s3)nc12,92% (active),11%,-2%,100% (active),inactive,inactive,inactive,inactive
CCn1c(C)c(C)c2cc(C(=O)Nc3ccon3)ccc21,93% (active),3%,-3%,95% (active),inactive,inactive,inactive,inactive
CCN(CC)CCN(Cc1ccc(-c2ccc(C(F)(F)F)cc2)cc1)C(=O)Cn1c(CCc2c(F)ccc(F)c2F)nc(=O)c2ccccc21,62% (active),44%,-6%,98% (active),inactive,inactive,inactive,inactive
O=S(=O)(Nc1ccc(CCN2CCC(N3CCCCC3)CC2)cc1)c1cccc(C(F)(F)F)c1,15%,20%,-3%,101% (active),inactive,inactive,inactive,inactive
CC(=O)COc1c(C2CCN(CCCCNC(=O)c3ccc(-c4ccc(C(F)(F)F)cc4)cc3)CC2)ccc2c1CCCC2,53% (active),100% (active),-7%,99% (active),inactive,inactive,inactive,inactive
CN1CCCC(CN2CCN(Cc3ccc(-c4ccc(-c5nc6ccccc6[nH]5)cc4)cc3)CC2)C1 (configuration not stated),100% (active),69% (active),0%,101% (active),inactive,inactive,inactive,inactive
CCOC(=O)c1ccc2nc(-c3ccc(C(=O)NCc4ccc(C(C)(C)C)cc4)cc3)[nH]c2c1,34%,-9%,-3%,94% (active),inactive,inactive,inactive,inactive
CCCCc1ccc(-c2ccc3[nH]c(C)c(Br)c(=O)c3c2)cc1,97% (active),-10%,-2%,97% (active),inactive,inactive,inactive,inactive
CN1CCC(Oc2cc(NC(=O)Nc3ccc(-c4ccncc4)c(C(F)(F)F)c3)ccc2Cl)CC1,92% (active),30%,-1%,100% (active),inactive,inactive,inactive,inactive
O=C(/C=C/c1ccc(F)c(Br)c1)NCCCCCN1CCC(c2c[nH]c3ccccc23)CC1,10%,39%,-7%,92% (active),inactive,inactive,inactive,inactive
